Data: PubChem BioAssay (NCATS)
Values joined by “and” are separate entries in the source; they are usually repeats but may differ in a detail not shown here. Equal entries are not always repeated. Records with an inconclusive call do not appear. Active and inactive are the calls of the source. The call rests on the fitted dose curve. Starred links: 1 amine or outer side, 2 acyl side, 3 side chain; linkers in the order of their positions; H or OH if unused. Positions of bridges follow the written chain, without caps; N, C: chain ends. Non-standard residues stand in square brackets, D forms with d. Residues, ends and D or L forms follow the SMILES beside them. ξ: configuration not given here. *: point of attachment. ΔAla(3-NHCONH2) = NC(=O)NC=C(N)C(=O)O; X1 = NC1=NCCC(C(N[*:1])C(=O)[*:2])N1; ξβ3hOrn = NCCCC(N)CC(=O)*; Dap = NC[CH](N)C(=O)O

assay: Primary qHTS to identify inhibitors of SARS-CoV-2 cell entry (AID 1645846); conditions: SARS-CoV-2 pseudovirus cell entry assay, luminescence; activity change, negative = inhibition: at 57.1 µM (top of the series) unless noted; series mostly up to 57.1 µM; further: nearly all actives have a fitted effect of over 45% in size
How it was run: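 Entry measured by luciferase signal 48 h after adding SARS-CoV-2-S pseudotyped MLV particles to HEK293-ACE2 cells preincubated 1 h with compounds. Normalisation: bald particles and spike particles.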
Potency means the concentration at half of the fitted maximal effect.

SMILES	Potency	activity change, negative = inhibition
C[C@H]1[C@H](NC(=O)/C(=N/OC(C)(C)C(=O)O)c2csc(N)n2)C(=O)N1S(=O)(=O)O (stereo in doubt)	inactive	–
CCCCCOC(=O)Nc1nc(=O)n([C@@H]2O[C@H](C)[C@@H](O)[C@H]2O)cc1F	inactive	–
CCCC(=O)Nc1ccc(OCC(O)CNC(C)C)c(C(C)=O)c1 (stereo unspecified)	–	4.12%
CC[C@]1(O)C[C@H]2CN(CCc3c([nH]c4ccccc34)[C@@](C(=O)OC)(c3cc4c(cc3OC)N(C=O)[C@H]3[C@@](O)(C(=O)OC)[C@H](OC(C)=O)[C@]5(CC)C=CCN6CC[C@]43[C@@H]65)C2)C1	–	-77.7% and -70.4%
CC(C)NCC(O)COc1ccc(CCOCC2CC2)cc1 (stereo unspecified)	–	-14.6% and -1.57%
COc1cc(Nc2c(C#N)cnc3cc(OCCCN4CCN(C)CC4)c(OC)cc23)c(Cl)cc1Cl	3.16 µM (active)	–
CCCNCC(O)COc1ccccc1C(=O)CCc1ccccc1 (stereo unspecified)	20 µM (active) and 35.5 µM (active)	–
C[n+]1ccccc1/C=N/O	inactive	–
O=c1[nH]cc(F)c(=O)[nH]1	11.2 µM (active) and 14.1 µM (active)	–
NCCCC(N)CC(=O)NCC1NC(=O)C(CO)NC(=O)C(N)CNC(=O)C(C2CCN=C(N)N2)NC(=O)C(=CNC(N)=O)NC1=O (stereo not drawn) (H-[Dap]S[Dap](ξβ3hOrn)[ΔAla(3-NHCONH2)][X1]; lactam 1-C; configuration not given here)	–	3.17% [at 0.702 µM]
NCCCC(O)(P(=O)(O)O)P(=O)(O)O	–	-4.6% and -17.5%
Cc1ccc(NC(=O)c2ccc(CN3CCN(C)CC3)cc2)cc1Nc1nccc(-c2cccnc2)n1	35.5 µM (active)	–
O=C1CCC(N2C(=O)c3ccccc3C2=O)C(=O)N1 (stereo unspecified)	–	-0.562% and -0.309%
CCOc1ccccc1OCCN[C@H](C)Cc1ccc(OC)c(S(N)(=O)=O)c1	–	-21.5%
CC1=C(C(=O)O)N2C(=O)[C@@H](NC(=O)[C@H](N)c3ccccc3)[C@H]2SC1	–	-1.93%
CCCCOCCOCCOCc1cc2c(cc1CCC)OCO2	–	-2.81%
Cc1ccsc1C(=CCCN1CCC[C@@H](C(=O)O)C1)c1sccc1C	–	-13.3%
O=C(O)C(=O)c1cn(Cc2ccccc2)c2ccc(-c3ccc(OC(F)(F)F)cc3)cc12	–	-24.2%

SMILES	Potency	activity change, negative = inhibition
CNS(=O)(=O)Cc1ccc2[nH]cc(CCN(C)C)c2c1	inactive	–
CC[N+](C)(C)c1cccc(O)c1	inactive	–
Cc1ccnc2c1NC(=O)c1cccnc1N2C1CC1	–	-19.4%
CCOC(=O)[C@H](CCc1ccccc1)N[C@@H](C)C(=O)N1[C@H](C(=O)O)C[C@@H]2CCC[C@@H]21	inactive	–
CC(=O)N[C@@H](CS)C(=O)O	inactive	–
CN(CCOc1ccc(NS(C)(=O)=O)cc1)CCc1ccc(NS(C)(=O)=O)cc1	–	4.03% and 4.22%
CC(=O)[C@]1(O)Cc2c(O)c3c(c(O)c2[C@@H](O[C@H]2C[C@H](N)[C@H](O)[C@H](C)O2)C1)C(=O)c1ccccc1C3=O	–	-91.2% and -93.3%
CCCCc1oc2ccc(NS(C)(=O)=O)cc2c1C(=O)c1ccc(OCCCN(CCCC)CCCC)cc1	11.2 µM (active)	–
COc1ccccc1Oc1c(NS(=O)(=O)c2ccc(C(C)(C)C)cc2)nc(-c2ncccn2)nc1OCCO	–	-16.5%
CC(c1cc2ccccc2s1)N(O)C(N)=O (stereo unspecified)	–	4.54% and -93%
CC(C)(C(=O)O)c1ccc(C(O)CCCN2CCC(C(O)(c3ccccc3)c3ccccc3)CC2)cc1 (stereo unspecified)	inactive	–
COc1cc(NCc2ccc3nc(N)nc(N)c3c2C)cc(OC)c1OC	2.82 µM (active)	–
CC(=O)SC[C@@H](C)C(=O)N1CCC[C@H]1C(=O)N[C@@H](Cc1ccccc1)C(=O)O	–	-7.21%
CC(=O)Nc1nnc(S(N)(=O)=O)s1	–	1.7%
CCCCNC(=O)NS(=O)(=O)c1ccc(C)cc1	inactive	–
OCCN1C[C@H](O)[C@@H](O)[C@H](O)[C@H]1CO	–	-28.6% and -30.5%
CN1CCC(=C2c3ccccc3C=Cc3ccccc32)CC1	–	-24.8%
CN(Cc1cnc2nc(N)nc(N)c2n1)c1ccc(C(=O)N[C@@H](CCC(=O)O)C(=O)O)cc1	–	-94.2%
